# Source: publication PMC8384837, “Expanding the binding specificity for RNA recognition by a PUF domain”
# Legend:
# Test in all cases: yeast three-hybrid, YBZ-1, SC-Leu-His + 0.5 mM 3-AT, 4 days
# Conditions in all cases: tags: N-Gal4 AD-HA kept; label: inside an RPR1-promoter hybrid RNA with tandem MS2 sites; ssRNA
# PUM1 PUF domain R5-QRR = PUM1 PUF domain R5-QRR (Homo sapiens, UniProt Q14671 828-1176, C1007Q;Q1011R)
# In short: (§1)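 The interaction score is the log change in how often each variant appears, from input to selection. Frequencies came from PCR-amplified, Illumina-sequenced repeat regions of Pumilio-1 PUF domain libraries grown in strain YBZ-1 (LexA–MS2 coat fusion, HIS3 reporter) alongside matching RNA elements. Input plates were SC-Leu and selection plates were SC-Leu-His + 0.5 mM 3-AT, each for four days, and the log2 calculation used a pseudocount of 1 where a variant was absent.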
# PUM1 PUF domain R1-RRQ = PUM1 PUF domain R1-RRQ (Homo sapiens, UniProt Q14671 828-1176, S863R)
# In short: as §1
# PUM1 PUF domain R1-VWR = PUM1 PUF domain R1-VWR (Homo sapiens, UniProt Q14671 828-1176, S863V;R864W;Q867R)
# In short: as §1
# PUM1 PUF domain R1-SWD = PUM1 PUF domain R1-SWD (Homo sapiens, UniProt Q14671 828-1176, R864W;Q867D)
# In short: as §1
# PUM1 PUF domain R3-GCE = PUM1 PUF domain R3-GCE (Homo sapiens, UniProt Q14671 828-1176, C935G;R936C;Q939E)
# In short: as §1
# PUM1 PUF domain R5-RRI = PUM1 PUF domain R5-RRI (Homo sapiens, UniProt Q14671 828-1176, C1007R;Q1011I)
# In short: as §1
# PUM1 PUF domain R5-RNL = PUM1 PUF domain R5-RNL (Homo sapiens, UniProt Q14671 828-1176, C1007R;R1008N;Q1011L)
# In short: as §1
# PUM1 PUF domain R5-KNQ = PUM1 PUF domain R5-KNQ (Homo sapiens, UniProt Q14671 828-1176, C1007K;R1008N)
# In short: as §1
# PUM1 PUF domain R5-KQL = PUM1 PUF domain R5-KQL (Homo sapiens, UniProt Q14671 828-1176, C1007K;R1008Q;Q1011L)
# In short: as §1
# PUM1 PUF domain R7-RER = PUM1 PUF domain R7-RER (Homo sapiens, UniProt Q14671 828-1176, S1079R;N1080E;E1083R)
# In short: as §1
# PUM1 PUF domain R6-WWR = biological target: T1, PUM1 PUF domain R6-WWR (Homo sapiens, UniProt Q14671 828-1176, N1043W;Y1044W;Q1047R)
# T1 sequence: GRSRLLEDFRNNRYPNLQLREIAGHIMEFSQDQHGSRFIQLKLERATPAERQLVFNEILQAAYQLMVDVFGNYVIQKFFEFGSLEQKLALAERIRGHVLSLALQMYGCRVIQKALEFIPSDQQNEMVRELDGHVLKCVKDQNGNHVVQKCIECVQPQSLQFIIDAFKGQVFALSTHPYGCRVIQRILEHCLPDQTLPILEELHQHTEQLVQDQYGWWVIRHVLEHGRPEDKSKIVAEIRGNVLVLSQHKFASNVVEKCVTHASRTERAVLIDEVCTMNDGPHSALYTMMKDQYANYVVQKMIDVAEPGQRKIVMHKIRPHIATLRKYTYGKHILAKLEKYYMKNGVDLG
# In short: as §1
# Chain of PUM1 PUF domain R1-RRQ (Q14671 828-1176 S863R): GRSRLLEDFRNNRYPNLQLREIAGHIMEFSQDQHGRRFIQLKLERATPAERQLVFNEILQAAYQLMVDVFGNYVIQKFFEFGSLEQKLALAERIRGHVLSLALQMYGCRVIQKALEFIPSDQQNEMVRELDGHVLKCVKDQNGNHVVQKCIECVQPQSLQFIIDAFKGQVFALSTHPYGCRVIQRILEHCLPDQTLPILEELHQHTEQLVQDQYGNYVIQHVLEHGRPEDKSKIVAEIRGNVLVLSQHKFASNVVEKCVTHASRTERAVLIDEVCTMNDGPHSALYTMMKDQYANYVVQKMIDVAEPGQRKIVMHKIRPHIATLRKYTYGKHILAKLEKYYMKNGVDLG
# Chain of PUM1 PUF domain R5-QRR (Q14671 828-1176 C1007Q/Q1011R): as the sequence (Q14671 828-1176 S863R) above, with R36S, C180Q, Q184R counted along it
# Chain of PUM1 PUF domain R5-RRI (Q14671 828-1176 C1007R/Q1011I): as the sequence (Q14671 828-1176 S863R) above, with R36S, C180R, Q184I counted along it
# Chain of PUM1 PUF domain R5-KQL (Q14671 828-1176 C1007K/R1008Q/Q1011L): as the sequence (Q14671 828-1176 S863R) above, with R36S, C180K, R181Q, Q184L counted along it
sequence,measurement,setting,value
GGCUAGAACUAGUGGAUCCCCCGGCGCCCGGCGGCUCGAGCCCGGGUAAGUGUGAAUAGUCUGCAUGCCGCCGGGCGCCAUGCCUGCAGGUCGACUCUAGAAAACAUG,binding signal,PUM1 PUF domain R5-QRR,3 log2 enrichment (interaction score)
GGCUAGAACUAGUGGAUCCCCCGGCGCCCGGCGGCUCGAGCCCGGGUAAGUGUAAAUCGUCUGCAUGCCGCCGGGCGCCAUGCCUGCAGGUCGACUCUAGAAAACAUG,binding signal,PUM1 PUF domain R1-RRQ,5.5 log2 enrichment (interaction score)
same,binding signal,PUM1 PUF domain R1-VWR,1.8 log2 enrichment (interaction score)
GGCUAGAACUAGUGGAUCCCCCGGCGCCCGGCGGCUCGAGCCCGGGUAAGUGUAAAUGGUCUGCAUGCCGCCGGGCGCCAUGCCUGCAGGUCGACUCUAGAAAACAUG,binding signal,PUM1 PUF domain R1-RRQ,1.96 log2 enrichment (interaction score)
same,binding signal,PUM1 PUF domain R1-SWD,4.27 log2 enrichment (interaction score)
GGCUAGAACUAGUGGAUCCCCCGGCGCCCGGCGGCUCGAGCCCGGGUAAGUGUAAGUAGUCUGCAUGCCGCCGGGCGCCAUGCCUGCAGGUCGACUCUAGAAAACAUG,binding signal,PUM1 PUF domain R3-GCE,4.51 log2 enrichment (interaction score)
GGCUAGAACUAGUGGAUCCCCCGGCGCCCGGCGGCUCGAGCCCGGGUAAGUGUUAAUAGUCUGCAUGCCGCCGGGCGCCAUGCCUGCAGGUCGACUCUAGAAAACAUG,binding signal,PUM1 PUF domain R5-RRI,4.69 log2 enrichment (interaction score)
same,binding signal,PUM1 PUF domain R5-RNL,3.54 log2 enrichment (interaction score)
same,binding signal,PUM1 PUF domain R5-QRR,4.36 log2 enrichment (interaction score)
same,binding signal,PUM1 PUF domain R5-KNQ,4.28 log2 enrichment (interaction score)
same,binding signal,PUM1 PUF domain R5-KQL,3.92 log2 enrichment (interaction score)
GGCUAGAACUAGUGGAUCCCCCGGCGCCCGGCGGCUCGAGCCCGGGUAAGUUUAAAUAGUCUGCAUGCCGCCGGGCGCCAUGCCUGCAGGUCGACUCUAGAAAACAUG,binding signal,PUM1 PUF domain R7-RER,4.54 log2 enrichment (interaction score)
GGCUAGAACUAGUGGAUCCCCCGGCGCCCGGCGGCUCGAGCCCGGGUAAGUGAAAAUAGUCUGCAUGCCGCCGGGCGCCAUGCCUGCAGGUCGACUCUAGAAAACAUG,binding signal,PUM1 PUF domain R6-WWR,2.69 log2 enrichment (interaction score)
GGCUAGAACUAGUGGAUCCCCCGGCGCCCGGCGGCUCGAGCCCGGGUAAGUGUAAAUUGUCUGCAUGCCGCCGGGCGCCAUGCCUGCAGGUCGACUCUAGAAAACAUG,binding signal,PUM1 PUF domain R1-RRQ,4.29 log2 enrichment (interaction score)
same,binding signal,PUM1 PUF domain R1-VWR,2.37 log2 enrichment (interaction score)
